In ChEMBL document CHEMBL3988442, “University of Dundee, Small-Polar-MMV Screening Library” (2021):
Out of some 48,000 compounds screened, about 13,000 (27%) showed an effect of 50% or more. The list shows a part of the results.

The compounds below were run on Wolbachia pipientis (assay: Anti-Wolbachia Cell-Based Screen). Details: 5 µM.
Type: functional
Design: scale not given: in the data most compounds retested in dose-response had high values

Structure (SMILES)	Percent Effect [%]
Cc1cc(CN2C[C@H]3CCC[C@@]3(COCC(=O)N3CCCC3)C2)no1	-8.943
CCCN(Cc1ccccc1C)C(CC)CO (stereo not given)	3.002
c1ccc(-c2cc(CN3CCCC(Cn4cncn4)C3)on2)cc1 (stereo not given)	156.9
CC(=O)N[C@@H]1Cc2ccccc2[C@H]1Nc1nnc(C2CC2)o1	-5.354
CCn1nc(C)cc1C(=O)N1C[C@@H](CN(C)C)[C@@H](CO)C1	107.3
Cc1cc(N(C)CCCn2cccn2)nc(-c2cccnc2)n1	95.65
Cc1nc(NCC2CCOCC2)cc(C2CCN2S(C)(=O)=O)n1 (stereo not given)	108.2
CCc1noc(C)c1C(=O)N1CCCC1Cn1nc(C)cc1C (stereo not given)	-1.879
CNC(=O)CN1CC[C@H]2CN(C(=O)c3cc[nH]n3)C[C@H]2C1.O=C(O)C(F)(F)F	106.6
CS(=O)(=O)N[C@H]1CN(C(=O)CCc2ccc(=O)[nH]n2)C[C@@H]1C1CC1	-10.51
CCc1nc(C2CCCN2Cc2nc(Cc3ccccc3)no2)no1 (stereo not given)	-2.634
O=C(NCCSCc1ccc(Br)s1)C1CCCN(C(=O)c2cccs2)C1 (stereo not given)	-11.8
CC(O)CN1CCC(CNCc2ccc(S(C)(=O)=O)cc2)CC1 (stereo not given)	-7.013
O=S(=O)(NCCn1ccc(-c2ccccn2)n1)C1CCCCC1	96.49
Cc1csc(CCNC(=O)c2cc3c(nc2O)CCC(C)C3)n1 (stereo not given)	-7.199
COCCCNC(=O)CN(C)C(C)c1nc(C(C)C)no1 (stereo not given)	126.4
CNC(=O)c1cccc(CNC(C)c2ccc(F)cc2N(C)C)c1 (stereo not given)	2.761
CSc1ncc(Cl)c(C(=O)NC(Cc2ccccc2)C(=O)O)n1 (stereo not given)	98.91
CCCc1nc(C(=O)NCc2cccnc2-n2cncn2)cs1	-5.546
COC(=O)c1cc2n(n1)CCCN(C(=O)Cc1c[nH]c3ccccc13)C2	-8.312
COc1ccc(CC(=O)NCCNS(=O)(=O)c2ccc(C)cc2)cc1	90.25
O=C(CCc1cc(Cl)no1)N1CCCCC1CCN1CCOCC1 (stereo not given)	-7.331
Fc1cccc(Cl)c1CN1CCn2c(nnc2C2CC2)C1	-25.63
CN(C)Cc1nn(C)c2c1CN(C(=O)c1cccc(C#N)c1)C2	110.3
CCn1nc(C)c2nc(C(C)C)nc(NCCOC)c21	-9.329
COCC(=O)NCC1Cn2nnc(-c3ccncc3)c2CO1.O=C(O)C(F)(F)F (stereo not given)	-3.08
O=C(c1ccc(-n2cccn2)nc1)N1CCCC(c2cnccn2)C1 (stereo not given)	143.5

Structure (SMILES)	Percent Effect [%]
CCC(C)N1CCc2c(C(=O)N(C)Cc3ccccn3)nn(C)c2C1 (stereo not given)	-11.92
CN(C)C(=O)N1CCC2(CC1)NC(=O)c1ccccc12.Cl	-7.31
CNc1cc2c(nn1)CCN(C(=O)c1ccc(-n3nccc3C)cc1)C2	-6.131
COc1cc(S(=O)(=O)Nc2cn[nH]c2)ccc1Br	20.8
Cn1ncc2c1CN(Cc1cccnc1)CC2COCC1CC1.O=C(O)C(F)(F)F.O=C(O)C(F)(F)F.O=C(O)C(F)(F)F (stereo not given)	2.893
Cc1cccc(OCCNC(=O)C(C)S(=O)(=O)C2CCCC2)c1 (stereo not given)	-6.282
O=C1CC(c2ccc(F)cc2)c2cnn(C3CCCC3)c2N1 (stereo not given)	-2.721
COC(=O)CC1CN(Cc2ccn(-c3ccc(F)cc3)n2)CCO1 (stereo not given)	-16.13
c1cnc(N2CCC(c3csc(Nc4cnccn4)n3)CC2)nc1	101.3
CC1CN(CC(=O)NC(=O)NCc2cccs2)CCN1CC(F)(F)F (stereo not given)	103.7
COc1ccc(S(=O)(=O)NCc2cccnc2N(C)C)cc1F	-8.756
Cn1cccc1C(=O)N1CCC2(CCCN(CC3CCC3)C2=O)C1 (stereo not given)	0
Cc1nn(C)c(Cl)c1C1CCCN1C(=O)c1ccncc1 (stereo not given)	76.23
CN1C(=O)C(C)(C)COc2cc(NS(=O)(=O)c3ccccc3F)ccc21	192.1
Cn1[nH]c(C2CCC2)c(-c2ccc3c(c2)OCO3)c1=N	9.847
Cc1cnn(CC2CC2)c1NC(=O)c1cccnc1O	-0.1453
CC(C)CCN1C[C@H]2C[C@H](C(=O)N3CCCC3)[C@@H](C1)O2.O=C(O)C(F)(F)F	103.2
Cc1cccc(C(C(=O)N2CC(c3cccnc3)C2)N(C)C)c1 (stereo not given)	-9.21
Cn1cnn(Cc2ccccc2F)c1=O	-4.03
CC1(C(=O)Nc2ccc(F)c(-n3cccc3)c2)CCOCC1	-9.431
O=C(NCCSc1cnn[nH]1)c1c[nH]nc1C1CCCCC1	-9.483
Cc1ccc(=O)n(CC(=O)N(C)Cc2csc(-c3cccs3)n2)n1	-12.57
COCCN1C[C@H]2CN(Cc3cccc(OC(F)(F)F)c3)CCN2C1=O	-4.744
Cc1nc(C2CCCN(C(=O)c3cccc(S(C)(=O)=O)c3)C2)no1 (stereo not given)	8.734
COc1ccc(OC2CCN(Cc3ccn(C)c(=O)c3)CC2)cc1	90.95
CN(CC1CCCN1C)c1nccc(C2CCCC2)n1 (stereo not given)	25.37
CCC(=O)NC1CCCN(c2cncc(OCc3ccccc3)n2)C1 (stereo not given)	109.7

Structure (SMILES)	Percent Effect [%]
Cc1ccc(NC2CCN(C(=O)c3cscn3)CC2)nn1	107.8
CC(C)(C)CC(=O)NC[C@H]1OC[C@@H](NC2CCC(F)(F)CC2)[C@@H]1O	-11.06
COc1cc(C)cc(OC)c1C(C(=O)O)N(C)Cc1c(C)nn(C)c1C (stereo not given)	77.2
CSc1c[nH]nc1NS(=O)(=O)c1ccc(C)c(C)c1	4.625
C/C=C(\C)CN1C[C@H](NC(=O)CN2CCCC2=O)[C@@H](c2ccc(C)o2)C1	97.75
Cc1cc(CN2CCN(C(C)C(=O)NCc3cccs3)CC2)no1 (stereo not given)	-4.683
Cn1ccnc1CN(CCO)C(=O)c1nc2ccccc2s1	-11.45
O=C(c1ccccn1)N1CCc2ncnc(N3CCOCC3)c2CC1	-1.06
Cc1nc(N)sc1C(=O)N1CCCC(c2nccn2CCCN(C)C)C1 (stereo not given)	8.356
COCCC1(CNC(=O)NC2CCCN(C)C2)CC1 (stereo not given)	-18.26
COc1ccc(-n2nc(C)c(C(C)=O)c2C)cc1CO	-7.291
CC(=O)Nc1ccc2c(c1)CN(C(=O)c1ccco1)CC2	113.8
Cc1cccnc1NC(=O)C1CCCN1Cc1ccccc1 (stereo not given)	28.43
O=C1NCCCCC1NS(=O)(=O)N1CCCCCC1 (stereo not given)	41.49
Cc1ccc(N2CCCN(C(=O)c3c(C)oc(C)c3C)CC2)nn1	8.16
Cc1nc(C(C)(C)NCc2nnc(C(C)C)o2)sc1C	-6.227
CN1C(=O)CCCC12CCCN(C(=O)c1cc(F)cc(F)c1)C2 (stereo not given)	108.3
COCCC(=O)N1CCC(Nc2ncc(Br)cn2)CC1	-2.915
CC(C)c1nc2c(n1C)CCN(CC(=O)Nc1ccc(Cl)cn1)C2	6.553
CCOC(=O)N1CCN(c2nc(C)ncc2CC)CC1	-1.601
CCC(Nc1nccc(C2CCCC2)n1)c1ccncc1 (stereo not given)	-45.04
Cc1ccc2c(n1)N(CCn1cccn1)CCN(C(=O)NC(C)C)C2	112.2
CS(=O)(=O)N1C[C@@H]2COC[C@@H](CC(=O)N3CCCO3)[C@@H]2C1	-9.708
NC(=O)CCN(C(=O)c1cccc2c1OCO2)c1ccccc1	16.64
CCC[C@H]1CN(S(=O)(=O)c2ccc(-c3c(C)noc3C)s2)C[C@@H]1N	-6.038
CCOc1cc(C(=O)N2CCCC(c3noc(C(C)C)n3)C2)ccn1 (stereo not given)	127.2
Cc1cccc(NC2CCN(C(=O)Nc3cc(C)on3)CC2)n1	-9.175

Structure (SMILES)	Percent Effect [%]
COc1ccc(NC(=O)Cn2nc(C)ccc2=O)cc1OC	11.2
CCc1nnc2n1CCN(CCS(=O)(=O)c1ccccc1)C2	5.511
Cc1cc(C)n2ncc(CN3CCC(n4cc(CCO)nn4)CC3)c2n1	4.389
CCS(=O)(=O)N1CCCC2(COCCN(c3cnccn3)C2)C1.O=C(O)C(F)(F)F (stereo not given)	-1.156
CCCSCC(=O)N1C[C@@H]2CC[C@H](C1)N(Cc1ccccn1)C2=O	6.181
Cn1ncc2c(NCCC34CCCN3CCC4)nc(C3CCCC3)nc21	4.055
CN(Cc1cccnc1)CC1CCCN1c1cccnn1 (stereo not given)	-2.765
COc1cccc(CNCc2c(C(C)C)nn(C)c2N(C)C)c1OC	-9.439
COc1ccccc1CC1CCCN(C(=O)c2cn[nH]c2C)C1 (stereo not given)	-7.935
CCc1ccc2nc(C)cc(C(=O)N[C@@H]3C[C@@H](CO)N(C)C3)c2c1	90.46
O=S(=O)(NCCSc1nccn1C1CC1)c1ccccc1	5.63
CC(O)c1cn(CC2CCN(C(=O)c3cccc(N(C)C)c3)CC2)nn1 (stereo not given)	-11.02
NC(=O)C1CCCN(c2ncnc3c2Cc2ccccc2OC3)C1 (stereo not given)	10.44
CC(C)n1ccnc1C1CCCN(c2cncc(N(C)C)n2)C1 (stereo not given)	9.354
CC1CCCN(CCCNC(=O)c2cn(C)nc2-c2cccnc2)C1 (stereo not given)	-7.015
Cc1cccc(CN2C[C@H]3CCC[C@@]3(COCc3csc(C)n3)C2)n1.O=C(O)C(F)(F)F.O=C(O)C(F)(F)F	-5.241
CC(C)(C)c1oc(C(N)=O)cc1CN1CCCCC(N)C1 (stereo not given)	-6.99
CCc1nc(-c2noc3ccc(C(=O)NCCN(C)C)cc23)co1	-6.651
Cc1csc(CNC(=O)NCc2ccc3c(c2)OCCO3)n1	-13.77
CN1CCCC1(CCCc1cccnc1)C(=O)NCc1nccn1C (stereo not given)	97.51
CC(C)NC(=O)N1C[C@H]2C[C@H](C(=O)N3CCCC3)[C@@H](C1)O2	-51.72
O=C(NC1CCCCC1)N1CCC(N2Cc3ncccc3C2=O)CC1	2.597
COCCN(CCOC)C(=O)c1cc(F)cc2[nH]cnc12	18.56
Cc1csc(N(C)C(=O)C2CC(=O)N(CCc3ccccc3)C2)n1 (stereo not given)	4.812
